The full list was thinned out, with hits kept by preference.
ST2 inh = blocks human ST2 binding to IL-33; Q01638; inhibition, % for hits at 17 µM; 78,000 compounds, 2.3% hits; AlphaLISA ST2-Fc/biotin-IL-33 interaction, 1 h; in the data active means inhibition above about 30%
Target sequence (Q01638 whole entry, looked up): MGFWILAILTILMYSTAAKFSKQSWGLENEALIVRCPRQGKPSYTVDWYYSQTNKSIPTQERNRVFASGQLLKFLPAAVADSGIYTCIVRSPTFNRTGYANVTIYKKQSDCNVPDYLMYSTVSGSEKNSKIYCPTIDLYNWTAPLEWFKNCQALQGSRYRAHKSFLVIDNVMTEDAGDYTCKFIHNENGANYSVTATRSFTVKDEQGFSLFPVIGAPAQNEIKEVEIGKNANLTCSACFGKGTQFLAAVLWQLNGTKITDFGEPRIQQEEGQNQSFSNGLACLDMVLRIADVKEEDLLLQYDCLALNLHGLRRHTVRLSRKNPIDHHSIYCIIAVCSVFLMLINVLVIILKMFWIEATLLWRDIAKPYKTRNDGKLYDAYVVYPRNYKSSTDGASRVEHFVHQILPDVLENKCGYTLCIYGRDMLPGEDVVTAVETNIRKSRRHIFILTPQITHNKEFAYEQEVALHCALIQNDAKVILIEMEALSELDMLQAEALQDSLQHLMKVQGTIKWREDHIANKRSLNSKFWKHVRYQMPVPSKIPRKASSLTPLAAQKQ
The depositor's hits bear a star; i = inactive.

SMILES | ST2 inh
COc1ccc2cc3cc(C(=O)NCC4CCCO4)oc3nc2c1 (stereo not drawn) | i
Cc1ccc(SCC(=O)Nc2ccc(C)c(OCc3cc(=O)n4cccc(C)c4n3)c2)cc1 | i
O=C(O)c1[nH]c2ccccc2c1CC(=O)N1CCN(c2ccccc2)CC1 | i
N/C(=N/OC(=O)N1c2ccccc2Sc2ccccc21)c1ccccc1 | 50%*
Cc1ccc(C(=O)c2c[nH]c3ccc(Br)cc3c2=O)cc1 | 33%*
COc1ccc(N(C(=O)c2ccc(Cl)cc2)C2C=CS(=O)(=O)C2)c(OC)c1 (stereo not drawn) | i
O=S(=O)(NC1CCCC1)c1cc(Cl)ccc1Cl | i
CCOC(=O)C1(CC2CCCCO2)CCN(C(=O)C#Cc2ccccc2)CC1 (stereo not drawn) | i
Oc1ccccc1-c1nnc2n1N=C(c1ccc(Cl)cc1)CS2 | i
CCOc1ccccc1N1CCN(C2CC(=O)N(c3ccccc3)C2=O)CC1 (stereo not drawn) | i
CCN(CC)CCCNC(=O)c1cn(CC(C)C)c(=O)c2c1c1ccccc1n2C | i
Cc1ccc(N=Cc2cccc(C(=O)O)c2O)cc1 | i
C=CCc1ccccc1OCCOCCN1CCN(C)CC1 | i
COc1cccc2cc(C(=O)NC(C)=O)c(=Nc3ccc(F)cc3)oc12 | i
CC1CCN(S(=O)(=O)c2cc(Br)cc3c2N(C(=O)C2CC2)CC3)CC1 | i
O=C(CNS(=O)(=O)c1cccs1)NCc1cccnc1 | 79%*
CCOC(=O)Cn1c(=O)n(-c2ccc(F)cc2)c2nc(C)nc(C(N)=O)c21 | i
Cc1ccsc1C(=O)NC1CC(=O)N(CCCc2ccccc2)C1 (stereo not drawn) | i
COc1cncc(-c2ccc(F)cc2Cl)c1 | i
CC(=O)NC(C(N)=O)C(SCc1ccccc1)c1c[nH]c2ccccc12 (stereo not drawn) | i
Cc1[nH]n(-c2ccc(Cl)cc2)c(=O)c1C=Nc1cccc(Nc2ccccc2)c1 | 30%*
COc1ccc(-n2cccn2)c(C2CC(=O)NCc3nc4ccccn4c32)c1 (stereo not drawn) | i
O=C1CCCC2=C1C(c1cccnc1)c1c(nc(SCc3ccccc3F)[nH]c1=O)N2 (stereo not drawn) | i
CCOc1cc(C(=O)Nc2cc(-c3nc4ncccc4o3)ccc2C)cc(OCC)c1OCC | 37%*
Cc1cc(C)c2[nH]c(C)c(CC(=O)N(C)C(C)c3ccon3)c2c1 (stereo not drawn) | i
SMILES | ST2 inh
CC(C)NC(=O)CSc1nc(-c2cccc(Cl)c2)nc2cc(=O)[nH]n12 | 96%*
O=c1c2ccccc2nc2n1CCc1c-2[nH]c2ccccc12 | i
Cc1cccc(N=Cc2cc3c(cc2[N+](=O)[O-])OCO3)c1C | 39%*
CCOC(=O)c1ccc2[nH]cc(C(=O)c3ccccc3)c(=O)c2c1 | i
CN(CC1CCCCO1)C(=O)c1cn(C2CCCCCC2)nn1 (stereo not drawn) | i
COc1cc(OC)c(CN2CCN(c3ccccc3F)CC2)cc1Br | 36%*
COc1ccccc1-c1cc(C(F)(F)F)nc(S(C)(=O)=O)n1 | i
COc1cccc(C(=O)Nc2ccc(Nc3nc(C)cc(Nc4ccc(C)cc4)n3)cc2)c1 | i
CCCCCn1c(N)c(C#N)c2nc3ccccc3nc21 | i
COc1cccc(C=Nc2ccc(S(=O)(=O)Nc3cc(C)on3)cc2)c1O | i
CSc1nc2c([nH]c3ccccc32)c(=O)n1-c1ccc(C)cc1 | i
COc1ccc(C2=NN(C(=O)CCC(=O)O)C(c3ccc(Cl)cc3Cl)C2)cc1 (stereo not drawn) | i
C=CCNC(=O)CN(Cc1ccc(C)cc1)S(=O)(=O)c1ccc(C)cc1 | i
COc1ccc(C=Nc2ccc3[nH]c(=O)[nH]c3c2)cc1OC | i
CCN(CC)CCCNC(=O)CN1C(=O)/C(=C\c2ccc(Cl)cc2)Sc2ccccc21 | i
COc1ccc(S(=O)(=O)N2C[C@@H]3C[C@H](C2)c2ccc(-c4ccc(OC(F)(F)F)cc4)c(=O)n2C3)cc1 | i
CCC(=O)Nc1ccc(OCC(=O)NCc2cnc(C)cn2)cc1 | i
COc1cc(-c2ccc(NC(C)=O)c(OC)c2)ccc1NC(C)=O | i
COc1cc(OC)c(NC(=O)c2coc(=O)c3ccccc23)cc1Cl | i
O=C(CN1C(=O)/C(=C\c2ccc(C(F)(F)F)cc2)Sc2ccccc21)NCCN1CCCC1 | 39%*
CC(C)CCNS(=O)(=O)c1ccc2c(c1)C(=O)c1cc(S(=O)(=O)NCCC(C)C)ccc1-2 | 36%*
COc1ccc2nc3oc(C(=O)Nc4ccccc4F)cc3cc2c1 | i
O=C(c1ccc(Cl)cc1)c1c[nH]c2ccc(F)cc2c1=O | i
CCCCN(CC)S(=O)(=O)c1cccc2nonc12 | i
COc1ccc2nc3sc(C(=O)NCc4ccccc4OC)cc3cc2c1 | i
SMILES | ST2 inh
COc1cc(OC)cc(C(=O)Nc2c3c(nn2C(C)(C)C)CSC3)c1 | i
CN(Cc1ccc(-n2cccn2)cc1)Cc1ncccc1C(=O)O | i
Cc1ccc(S(=O)(=O)c2nc(-c3ccco3)oc2SCC(=O)NC2CCCCC2)cc1 | i
CCCOc1ccc(/C=c2\sc3nc(=O)c(C)nn3c2=O)cc1 | i
CC(=O)c1ccc(NC(=O)O[C@@H]2CO[C@H]3[C@@H]2OC[C@@H]3NC(=S)Nc2ccccc2)cc1 | 41%*
O/N=C\c1c(O)c(Br)cc2oc3c(c12)CCCC3 | 38%*
COc1ccc2cc3cc(C(=O)Nc4ccccc4F)sc3nc2c1 | 41%*
CN(C)c1ccc(/C=C/c2nc3ccccc3c(=O)n2CCCO)cc1 | i
CCOC(=O)CN(Cc1ccccc1F)S(=O)(=O)c1ccc(Br)cc1 | i
Cc1cc(Nc2ccccc2)nc(Nc2ccc(NC(=O)C(C)C)cc2)n1 | i
COc1ccc(I)c(OC)c1 | i
Cc1n[nH]c(C)c1S(=O)(=O)N1CCCC(C)C1 (stereo not drawn) | i
Cc1cc(NC(=O)CN2C(=O)S/C(=C\c3ccc(Cl)cc3)C2=O)no1 | i
COc1cccc(-c2cnc(-c3ccncc3)nc2C2CCN(C(=O)/C=C/c3cccc(F)c3)CC2)c1 | i
O=C(c1cccc2nccnc12)N1[C@H]2CCNC[C@@H]1CC2 | i
COc1ccc2oc(=O)c(C(=O)Nc3cccc([N+](=O)[O-])c3)cc2c1 | i
COc1ccc(/C=C2\SC(N3CCCC3)=NC2=O)cc1 | i
CC(C)(C)C(=O)NCCN1CCOCC1 | i
COc1ccc(C2=NN(CN3C(=O)C(=O)c4ccccc43)C(c3ccccc3)C2)cc1 (stereo not drawn) | 36%*
CC(C)(NC(=O)c1cccs1)C(=O)NC1(c2ccccc2Cl)CC1 | i
COc1ccc(/C=C2\SC(N3CCCCC3)=NC2=O)cc1OC | i
O=C1C=C(c2cccs2)C[C@H](c2ccccc2)[C@H]1n1nnc([N+](=O)[O-])n1 | 41%*
CC(=O)C1=NN(c2ccc(C)cc2)C2C(=O)N(c3ccccc3Cl)C(=O)C12 (stereo not drawn) | i
O=C(COc1ccc(Br)cc1)Nc1ccc(F)cc1 | 39%*
COc1ccccc1NS(=O)(=O)c1cc([N+](=O)[O-])ccc1C | i
COc1ccccc1N1CCN(Cc2cc(I)c(O)c(OC)c2)CC1 | i
COc1cc(C(=O)ON=C2CCSCC2)cc(OC)c1OC | i
